High-throughput results from PubChem.
14-3-3g Raf – modulators of 14-3-3 gamma protein binding, primary screen, biochemical, fluorescence polarization; 14-3-3 protein gamma (Homo sapiens), P61981; FP, 14-3-3gamma / TMR-pS259-Raf peptide binding; inhibition, % at 40 µM; 0.19% of 160,000 active; AID 422, 2006; in the data active means inhibition above about 30%;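 further: 0% = protein plus tracer without compound and 100% = blank with tracer alone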
Target sequence (P61981 whole entry, looked up): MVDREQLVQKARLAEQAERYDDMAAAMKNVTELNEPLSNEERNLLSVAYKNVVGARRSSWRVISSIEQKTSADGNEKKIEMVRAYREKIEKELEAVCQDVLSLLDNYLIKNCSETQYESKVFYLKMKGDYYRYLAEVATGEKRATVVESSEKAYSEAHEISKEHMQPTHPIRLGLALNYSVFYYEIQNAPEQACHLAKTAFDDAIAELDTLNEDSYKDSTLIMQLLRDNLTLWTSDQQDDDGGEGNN
Active calls of the source: *. This is one part of a sample in which hits are shown more often than they occur.

For O=C1C2CCCCC2C(=O)N1c1ccc(N2CCN(CCO)CC2)c([N+](=O)[O-])c1 (stereo not drawn) the results were 14-3-3g Raf 4.
`Oc1c(-c2ccc(F)cc2)c2nc3ccccc3nc2c2ccccc12` gave 14-3-3g Raf 53*.
`CCSc1nc2c(c(=O)[nH]1)C(c1ccc(OCc3ccccc3)cc1)C1=C(CC(C)(C)CC1=O)N2` (stereo not drawn) gave 14-3-3g Raf 0.
Screening O=C(Nc1ccc(NC(=O)c2cc([N+](=O)[O-])ccc2Cl)cc1)c1cccs1 returned 14-3-3g Raf -11.
Screening Nc1cc2c3c(cccc3n1)C(=O)c1ccccc1-2 returned 14-3-3g Raf 73*.
Screening O=C(CSc1ccc2c3c(cccc13)C(=O)c1ccccc1-2)Nc1ccccc1 returned 14-3-3g Raf -95.
N#Cc1cc(-c2ccccc2C(F)(F)F)no1 was read as 14-3-3g Raf 7.
Screening NS(=O)(=O)c1ccc(CCNC(=O)c2cccn3c(=O)c4cc5ccccc5cc4nc23)cc1 returned 14-3-3g Raf 91*.
For Cc1ccc(C(=O)CC(=O)COc2ccccc2)cc1 the results were 14-3-3g Raf 3.
For O=C(O)CCC1CCCCC1=O (stereo not drawn) the results were 14-3-3g Raf 3.
Nc1cc(=O)[nH]c(SCC(=O)NCc2ccco2)n1 was read as 14-3-3g Raf -3.
NC(=O)c1c(NC(=O)c2ccc(Cl)cc2)sc2c1CCCC2 was read as 14-3-3g Raf 40*.
Screening CNc1cc(Nc2ccc(C)cc2)c2c3c(onc13)-c1ccccc1C2=O returned 14-3-3g Raf -89.
Screening COC(=O)c1ccc2c(=O)n(C(Cc3ccc(O)cc3)C(=O)O)c(=S)[nH]c2c1 (stereo not drawn) returned 14-3-3g Raf -6.
Cc1cccn2cc(-c3cccc(NC(=O)CC(C)C)c3)nc12 was read as 14-3-3g Raf -10.
CNc1ccc2nc3ccccc3[n+](CCO)c2c1 was read as 14-3-3g Raf 67*.
For C(=Cc1ccc(C=Cc2ccccc2)cc1)c1ccccc1 the results were 14-3-3g Raf 1.
For CCN(CC)c1ccc(CNc2ccc(Br)cn2)cc1 the results were 14-3-3g Raf -4.
O=C(O)CCCNc1cc(N2CCN(C3CCCCC3)CC2)c2noc3c2c1C(=O)c1ccccc1-3 was read as 14-3-3g Raf -104.
Screening COCCNC(=O)c1ccc(NCC2CCCO2)c([N+](=O)[O-])c1 (stereo not drawn) returned 14-3-3g Raf 0.
`O=C(Cn1c(=S)[nH]c2ncccc2c1=O)NCc1ccccn1` gave 14-3-3g Raf -4.
CC1=C(C(=O)Nc2cccc(F)c2)C(c2ccccc2C(F)(F)F)C2=C(CC(C)(C)CC2=O)N1 (stereo not drawn) was read as 14-3-3g Raf -6.
`O=C(Nc1cc(C(F)(F)F)ccc1Cl)C(=O)Nc1cc(C(F)(F)F)ccc1Cl` gave 14-3-3g Raf -3.
`CCCCc1ccc(NC(=O)c2cccc(C(=O)OCC)n2)cc1` gave 14-3-3g Raf -5.
Cc1ccc(-c2nc3cc(N=Cc4cccc([N+](=O)[O-])c4O)ccc3o2)cc1C was read as 14-3-3g Raf -60.
Screening NC(=O)C1(N2CCCCC2)CCN(c2ccc(N3C(=O)C4CC=CCC4C3=O)cc2[N+](=O)[O-])CC1 (stereo not drawn) returned 14-3-3g Raf 2.
`CCN1C(=O)c2ccc(S(=O)(=O)N3CCCCCC3)c3cccc1c23` gave 14-3-3g Raf 1.
COc1ccc(C(=O)Oc2ccc(C(C)=O)cc2)c(OC)c1 was read as 14-3-3g Raf 38*.
Cc1ccc(-c2nc3cc(N=Cc4cc(C)cc([N+](=O)[O-])c4O)ccc3o2)cc1 was read as 14-3-3g Raf 53*.
Screening Cc1ccc(C(=O)NCCNC(=O)c2ccc(C)cc2)cc1 returned 14-3-3g Raf -292.
CCOC(=O)c1ccccc1NC(=O)c1sc2nc(C)nc(N(CC)CC)c2c1C was read as 14-3-3g Raf -2.
COc1cc2c(cc1OC)C1C(C(=O)N3CCCCCC3)c3ccccc3C(=O)N1CC2 (stereo not drawn) was read as 14-3-3g Raf 5.
Cc1cc(I)cc(C=Nc2cccc(NC(=O)c3ccccc3Cl)c2)c1O was read as 14-3-3g Raf -12.
Screening Brc1ccc(C=Nc2nc3c(s2)CCCC3)cc1 returned 14-3-3g Raf -6.
`CCCSc1nnc2c(n1)OC(C)Nc1ccccc1-2` (stereo not drawn) gave 14-3-3g Raf -5.
Screening COc1cccc(C2C(=O)N(C3CCC(C)CC3)CC(=O)N2CCc2ccccc2)c1OC (stereo not drawn) returned 14-3-3g Raf -5.
`COC(=O)C1=CN(Cc2ccc(Cl)cc2)C=C(C(=O)OC)C1c1ccccc1F` gave 14-3-3g Raf 2.
O=C1C2C3C=CC(C2C(=O)N1c1ccc(O)cc1)C1C2C(=O)N(c4ccc(O)cc4)C(=O)C2C31 (stereo not drawn) was read as 14-3-3g Raf 64*.
Screening Cc1ccc(C)c(NC(=O)c2cc3cc(Br)ccc3oc2=O)c1 returned 14-3-3g Raf -2.
c1ccc(-c2nc(-c3ccccc3)c(-c3cccs3)[nH]2)cc1 was read as 14-3-3g Raf -61.
For O=C(NCCC1=CCCCC1)C1CCC(Cn2c(=S)[nH]c3ccsc3c2=O)CC1 (stereo not drawn) the results were 14-3-3g Raf 1.
CCCCSc1nnc2c(n1)OC(c1cccc(OCC)c1OC)Nc1ccccc1-2 (stereo not drawn) was read as 14-3-3g Raf 70*.
CS(=O)(=O)C1Cc2ccccc2CN1C(=O)NC1CCCc2ccccc21 (stereo not drawn) was read as 14-3-3g Raf 2.
CCN(CC)c1ccc2cc(C(=O)c3cc4ccc(N(CC)CC)cc4oc3=O)c(=O)oc2c1 was read as 14-3-3g Raf 77*.
For O=C(O)CCCCCN1C(=O)c2cccc3c(N4CCCCC4)ccc(c23)C1=O the results were 14-3-3g Raf -42.
CS(=O)(=O)Nc1ccc(C2=NN(S(C)(=O)=O)C(c3ccc(F)cc3)C2)cc1 (stereo not drawn) was read as 14-3-3g Raf -176.
For Fc1ccccc1C1C=C(c2cccs2)Nc2nnnn21 (stereo not drawn) the results were 14-3-3g Raf -8.
O=C(c1c[nH]c2ccc(S(=O)(=O)N3CCCCC3c3cccnc3)cc2c1=O)N1CCCC1 (stereo not drawn) was read as 14-3-3g Raf -9.
`CN1CCN(C(=O)C23CC4CCC2(C)C4(C)CO3)CC1` (stereo not drawn) gave 14-3-3g Raf -4.
Screening COC(=O)c1ccc(C(=O)OC)c(NC(=O)c2ccc(OC)cc2OC)c1 returned 14-3-3g Raf -33.
Screening CCc1ccc(NC(=O)c2ccc(F)c(S(=O)(=O)N3CCC(Cc4ccccc4)CC3)c2)cc1 returned 14-3-3g Raf -7.
Screening CC(=O)C1=C(C)NC2(O)c3ccccc3C(=O)C12O (stereo not drawn) returned 14-3-3g Raf 5.
For CCCC(NS(=O)(=O)Cc1ccccc1)C(=O)O (stereo not drawn) the results were 14-3-3g Raf -2.
For CCOc1ccc(NC(=O)c2ccc(CSc3ccc(Cl)cc3)cc2)cc1 the results were 14-3-3g Raf -15.
C=CCC1C(C)=NN(C(=O)c2ccc(Cl)cc2)C1(C)O (stereo not drawn) was read as 14-3-3g Raf -6.
`Cc1cc(NS(=O)(=O)c2ccc(NC(=O)CCC(=O)O)cc2)no1` gave 14-3-3g Raf 37*.
Screening O=C(Nc1ccccc1Cl)c1cc(S(=O)(=O)N2CCCc3ccccc32)ccc1F returned 14-3-3g Raf 4.
